Test results: PubChem BioAssay AID602144 (Vanderbilt Specialized Chemistry Center, 2011)
The source made the active and inactive calls. Rule as the data show it: active = remaining activity below about 50%; inactive = the rest.

Target: Phospholipase D1 (Homo sapiens) (UniProt Q13393)
Assay: PLD1 inhibitors in cells, Calu-1 cells, single concentration (AID 602144);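 also: tested at 200 nM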
Conditions: cellular PLD1 activity, hits give low values

Phospholipase D1 (Homo sapiens), sequence (Q13393 whole entry, looked up): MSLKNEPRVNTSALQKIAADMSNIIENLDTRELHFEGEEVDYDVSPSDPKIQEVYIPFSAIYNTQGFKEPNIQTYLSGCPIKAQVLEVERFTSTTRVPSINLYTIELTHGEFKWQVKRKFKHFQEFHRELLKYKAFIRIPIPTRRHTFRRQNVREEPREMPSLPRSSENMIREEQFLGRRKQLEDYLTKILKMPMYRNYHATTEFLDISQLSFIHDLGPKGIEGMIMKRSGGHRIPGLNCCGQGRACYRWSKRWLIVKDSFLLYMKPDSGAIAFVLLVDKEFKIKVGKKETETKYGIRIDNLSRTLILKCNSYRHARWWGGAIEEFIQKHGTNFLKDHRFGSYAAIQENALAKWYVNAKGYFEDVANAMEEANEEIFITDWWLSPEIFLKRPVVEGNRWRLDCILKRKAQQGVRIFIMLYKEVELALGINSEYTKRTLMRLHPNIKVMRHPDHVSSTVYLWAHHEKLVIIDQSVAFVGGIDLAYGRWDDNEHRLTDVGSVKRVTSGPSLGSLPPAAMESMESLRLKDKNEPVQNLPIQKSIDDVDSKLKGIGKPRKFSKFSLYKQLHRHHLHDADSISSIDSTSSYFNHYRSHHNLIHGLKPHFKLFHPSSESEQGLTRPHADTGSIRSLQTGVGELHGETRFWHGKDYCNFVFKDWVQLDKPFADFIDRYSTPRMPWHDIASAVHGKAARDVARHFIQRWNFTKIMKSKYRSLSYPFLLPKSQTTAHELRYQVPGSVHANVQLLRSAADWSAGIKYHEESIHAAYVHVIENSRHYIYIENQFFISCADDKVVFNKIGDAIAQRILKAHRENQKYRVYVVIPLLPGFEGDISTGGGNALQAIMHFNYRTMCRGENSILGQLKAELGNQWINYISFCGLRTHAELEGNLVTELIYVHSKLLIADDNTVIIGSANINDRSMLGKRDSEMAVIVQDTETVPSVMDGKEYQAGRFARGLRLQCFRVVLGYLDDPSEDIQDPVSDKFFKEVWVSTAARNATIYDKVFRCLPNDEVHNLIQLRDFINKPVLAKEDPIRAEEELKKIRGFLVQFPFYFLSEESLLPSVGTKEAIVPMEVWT
Phospholipase D1 (Homo sapiens), sequence (Q13393 whole entry, looked up): as above

| Compound | remaining activity |
| --- | --- |
| O=C(c1ccc(Cl)cc1)N1CCC(n2c(=O)[nH]c3cc(Cl)ccc32)CC1 | 79.2% (inactive) |
| O=C(NCCN1CCC2(CC1)CNc1ccccc12)c1ccc2ccccc2c1 | 43.9% (active) |
| O=C(NCCN1CCN(c2ccccn2)CC1)c1ccc(F)cc1 | 126% (inactive) |
| C[C@@H](CN1CCC(n2c(=O)[nH]c3cc(-c4ccccc4)ccc32)CC1)NC(=O)[C@H]1C[C@@H]1c1ccccc1 | 67.4% (inactive) |
| CS(=O)(=O)N1CC2(CCN(CCNC(=O)c3cnc4ccccc4c3)CC2)c2ccccc21 | 99.4% (inactive) |
| Cc1cccc(C(=O)NCCN2CCC(n3c(=O)[nH]c4ccccc43)CC2)n1 | 26.7% (active) |
| O=C(NCCN1CCC(n2c(=O)[nH]c3ccccc32)CC1)c1ccc2c(c1)CCCC2 | 83.6% (inactive) |
| O=C(NCCN1CCC(n2c(=O)[nH]c3ccccc32)CC1)c1cccc(F)n1 | 34% (active) |
| O=c1[nH]c2ccccc2n1C1CCN(CCNC(=S)Nc2ccccn2)CC1 | 148% (inactive) |
| O=C(NCCN1CCC2(CC1)CNc1ccccc12)C1CC1c1ccccc1 (stereo not given) | 113% (inactive) |
| CCOC(=O)CNC(=O)NCCN1CCC(n2c(=O)[nH]c3ccccc32)CC1 | 136% (inactive) |
| Cn1c(=O)n(C2CCN(CCNC(=O)[C@H]3C[C@@H]3c3ccccc3)CC2)c2ccccc21 | 76.2% (inactive) |
| COc1ccccc1NC(=S)NCCN1CCC(n2c(=O)[nH]c3ccccc32)CC1 | 152% (inactive) |
| Cc1ccc(C(=O)NCCN2CCC(n3c(=O)[nH]c4cc(Br)ccc43)CC2)cc1 | 3.74% (active) |
| C[C@@H](CN1CCC(n2c(=O)[nH]c3ccccc32)CC1)NC(=O)Cc1cccs1 | 101% (inactive) |
| O=C(NCCN1CCN(c2ccccn2)CC1)c1ccc(Cl)cc1 | 153% (inactive) |
| NC1(CN2CCC(n3c(=O)[nH]c4cc(Cl)ccc43)CC2)CCCC1 (tested in a mixture with another compound) | 70.2% (inactive) |
| O=C(NCCN1CCC(n2c(=O)[nH]c3ccccc32)CC1)NCc1cccc(F)c1 | 45.6% (active) |
| C[C@@H](CN1CCC2(CCc3ccccc32)CC1)NC(=O)c1ccc2ccccc2c1 | 91.4% (inactive) |
| O=C(NCCN1CCC(n2c(=O)[nH]c3ccccc32)CC1)c1cccc2cccnc12 | 30.7% (active) |

| Compound | remaining activity |
| --- | --- |
| O=C(NCCN1CCC(n2c(=O)n(C(=O)c3ccc(Cl)cc3)c3ccccc32)CC1)c1ccc(Cl)cc1 | 27.8% (active) |
| CC(=O)c1cccc(NC(=O)NCCN2CCC(n3c(=O)[nH]c4ccccc43)CC2)c1 | 137% (inactive) |
| O=C(NCCN1CCC(n2c(=O)[nH]c3ccccc32)CC1)c1cc2ccccc2c2c1ccc1ccccc12 | 102% (inactive) |
| O=C(N[C@@H](Cc1ccccc1)CN1CCC(n2c(=O)[nH]c3ccccc32)CC1)c1ccc(F)c(F)c1 | 90.2% (inactive) |
| O=C(NCCN1CCC(n2c(=O)[nH]c3ccccc32)CC1)c1cscn1 | 16.7% (active) |
| O=C(NCCN1CCC(C(=O)NCCCN2CCOCC2)CC1)c1ccc2ccccc2c1 | 68.3% (inactive) |
| C[C@@H](CN1CCC(c2nc3ccc(F)cc3[nH]2)CC1)NC(=O)[C@H]1CC1c1ccccc1 (stereo not given in full) | 88% (inactive) |
| C[C@@H](CN1CCC(n2c(=O)[nH]c3cc(F)ccc32)CC1)NC(=O)c1ccc(F)c(F)c1 | 19.7% (active) |
| O=C(NCCN1CCC2(CCc3ccccc32)CC1)[C@H]1C[C@@H]1c1ccccc1 | 125% (inactive) |
| C[C@@H](CN1CCC(n2c(=O)[nH]c3ccccc32)CC1)NC(=O)c1ccc(Cl)c(Cl)c1 | 20.9% (active) |
| O=c1[nH]c2ccccc2n1C1CCN(CCNS(=O)(=O)c2ccccc2[N+](=O)[O-])CC1 | 132% (inactive) |
| C[C@@H](CN1CCC2(C=Cc3ccccc32)CC1)NC(=O)c1cnc2ccccc2c1 | 137% (inactive) |
| O=C(NCCN1CCC(n2c(=O)[nH]c3cc(Cl)ccc32)CC1)c1ccc2ccccc2c1 | 10.3% (active) |
| Cc1cccc(NC(=S)NCCN2CCC(n3c(=O)[nH]c4ccccc43)CC2)c1 | 148% (inactive) |
| O=C(CCN1CCC(n2c(=O)[nH]c3ccccc32)CC1)NCc1ccc(Cl)cc1 | 98.9% (inactive) |
| O=C(NCCN1CC=C(n2c(=O)[nH]c3ccccc32)CC1)C1CC1c1ccccc1 (stereo not given) | 0% (active) |
| COc1ccc(S(=O)(=O)NCCN2CCC(n3c(=O)[nH]c4ccccc43)CC2)cc1 | 140% (inactive) |
| O=C(NCCN1CCN(c2ccncc2)CC1)c1cc2cc(F)ccc2[nH]1 | 162% (inactive) |
| C[C@@H](CN1CCC(n2c(=O)[nH]c3ccccc32)CC1)NC(=O)C1C[C@H]1c1ccccc1 (stereo not given in full) | 25.5% (active) |
| O=C(NCCN1CCC2(CC1)CNCc1ccccc12)c1cnc2ccccc2c1 | 95.4% (inactive) |
